A selection: hits, their analogues and other compounds. The true share with any hit is near 1.1%.
MOR-DOR ag – agonists of OPRM1-OPRD1 heterodimerization, primary screen, cell-based, luminescence; Mu-type opioid receptor (Homo sapiens) + Delta-type opioid receptor (Homo sapiens), …; cells; activation, % at 9.3 µM; hit rate 0.3% among 340,000; in the data active = activation above about 18%;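 note: 0% = vehicle-treated cells and 100% = reference agonist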
MOR-DOR inv ag – inverse agonists of MOR-DOR heterodimerization, primary screen, cell-based, luminescence; hit rate 0.21% among 340,000; cell-based MOR-DOR heterodimer luminescence, inverse agonism; inhibition, % at 9.3 µM; AID 504357, 2011; Mu-type opioid receptor (Homo sapiens) + Delta-type opioid receptor (Homo sapiens), …; in the data active = inhibition above about 22%, passing the limit was not always enough;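 note: 0% = cells with DMSO and 100% = wells without cells with DMSO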
HTR5A ag ctr – HTR5A agonists in luminescence cell assay, primary screen, counter-screen for OPRM1-OPRD1 heterodimer agonist project, full-deck HTS; AID 504692, 2011; cell-based; hit rate 0.61% among 340,000; activation, % at 9.3 µM; 5-hydroxytryptamine receptor 5A (Homo sapiens), P47898; in the data active = activation mostly above about 9.5%, no sharp cut-off; inactive = mostly below about 7.6%;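 note: 0% = cells with vehicle only and 100% = reference agonist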
Target sequence (P47898 whole entry, looked up): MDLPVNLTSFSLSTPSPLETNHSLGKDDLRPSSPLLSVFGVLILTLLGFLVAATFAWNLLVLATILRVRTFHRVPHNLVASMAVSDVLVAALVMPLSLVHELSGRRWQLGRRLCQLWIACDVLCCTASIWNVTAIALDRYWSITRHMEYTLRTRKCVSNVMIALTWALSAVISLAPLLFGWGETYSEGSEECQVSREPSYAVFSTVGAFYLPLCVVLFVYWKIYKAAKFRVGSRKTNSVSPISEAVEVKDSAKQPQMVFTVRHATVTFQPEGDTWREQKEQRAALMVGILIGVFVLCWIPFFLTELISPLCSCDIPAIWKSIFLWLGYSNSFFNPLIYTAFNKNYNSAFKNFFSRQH
HTR5A inv ctr – HTR5A inverse agonists in luminescence cell assay, primary screen, counter-screen for OPRM1-OPRD1 heterodimer inverse agonist project, full-deck HTS | HTR5A cell line, inverse agonism | inhibition, % at 9.3 µM | hit rate 0.083% among 340,000; in the data active = inhibition mostly above about 23%, no sharp cut-off; inactive = mostly below about 18%;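 note: 0% = cells with DMSO and 100% = no-cell wells with DMSO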
An asterisk follows results filed as active.

SMILES | MOR-DOR ag | MOR-DOR inv ag | HTR5A ag ctr | HTR5A inv ctr
Cc1ccc(NC(=O)Cn2c(O)c(N=NS(=O)(=O)c3ccc(C)cc3)c3ccccc32)cc1 | -8.8 | 52.9* | 5.4 | -14.3
O=C(COc1ccccc1)Nc1ccc(CSc2ccccc2)cc1 | 9.6 | -56.2 | 11.7* | 1.1
CC(C)CNC(=O)COC(=O)c1c2c(nc3ccccc13)/C(=C\c1cccs1)CC2 | 20.7* | -103.6 | 0.5 | -2.1
CCCc1ccc2oc(C(=O)N3CCN(c4cnccn4)CC3)c(C)c2c1 | 2.9 | -15.7 | 12.7* | -33.4
O=C(OCC(=O)N1CCc2ccccc21)c1n[nH]c(=O)c2ccccc12 | -3.5 | 13.6 | 12.6* | -66.5
O=C(c1ccco1)N1CCCC(c2nc3c(nnn3Cc3ccc(F)cc3)c(=O)[nH]2)C1 (stereo not given) | -2.8 | 14.9 | -3.2 | 5.1
Cc1ccc(NC(=O)NCCN2CCCCC2)cc1Cl | -0.2 | 0.8 | 8.1 | -14.9
O=C(Cc1ccc(F)cc1)Nc1ccc(Cl)cn1 | -3.1 | 15.7 | 4.0 | -11.2
O=C(CCCn1c(=O)[nH]c2cc(Cl)ccc2c1=O)NC1CCCCCCC1 | -0.6 | 3.7 | 3.3 | 9.2
COc1cc(/C(C)=N/NC(=O)c2ccc(CSc3nncn3C)cc2)cc(OC)c1OC | 2.0 | -10.6 | 10.4* | -28.4
COc1ccc(CCNC(=O)C2CCN(S(=O)(=O)c3ccc(C)cc3)CC2)cc1OC | -2.3 | 11.4 | 4.2 | -6.7
CCOc1ccccc1N=CC1=C(O)CC(c2ccccc2)CC1=O (stereo not given) | -1.3 | 6.1 | 12.6* | -32.8
O=C(Nc1ccc(Cl)c(-c2nc3ccccc3[nH]2)c1)c1ccc2c(c1)OCO2 | 1.1 | -6.0 | -3.2 | 6.9
NS(=O)(=O)c1cccc(NC(=O)COC(=O)CCC(=O)c2cccs2)c1 | -5.3 | 20.0 | -2.3 | -7.7
CC(=O)C(Cl)C(=O)Nc1ccccc1 (stereo not given) | -14.9 | 74.5* | -4.9 | -1.1
Cc1ccc(CNCC(=O)Nc2ccc(C)cc2Br)cc1 | 2.0 | -9.7 | 11.8* | 12.5
Cn1cc(CN2CCC(n3nccc3NC(=O)CCc3ccccc3)CC2)cn1 | -1.2 | 6.6 | 10.4* | -13.2
CN(C)c1ccc(C(=O)/C=C/c2cccnc2)cc1 | -2.7 | 13.3 | 9.2* | -34.5
COCCCNC(=S)Nc1cccc(SC)c1 | -2.4 | 11.9 | 1.0 | -27.9
CN(CC(=O)N(CCO)Cc1ccccc1)S(=O)(=O)c1ccc2c(c1)c(=O)n(C)c(=O)n2C | -3.4 | 17.2 | 2.1 | 11.6
COC(=O)c1ccc(NC(=O)COc2ccc(C3C(C#N)=C(N)Oc4c3ccc3ccccc43)cc2OC)cc1 (stereo not given) | 1.1 | -5.7 | 14.1* | -30.7
O=C(CNC1CCCCCC1)c1cccs1 | -5.9 | 32.8* | 6.3 | -17.0
COc1ccccc1N(C(=O)CCl)c1cn(C(C)=O)c2ccccc12 | 50.5* | -252.0 | 39.0* | 7.8
COC(=O)C1CCN(C(=O)COC(=O)c2cc([N+](=O)[O-])ccc2N2CCOCC2)CC1 | -3.2 | 12.7 | 4.9 | 18.5
CN(C)CCCn1c2c(c(SCC(=O)Nc3ccc4c(c3)OCO4)nc1=O)CCC2 | -1.4 | 8.8 | -7.9 | 23.8
SMILES | MOR-DOR ag | MOR-DOR inv ag | HTR5A ag ctr | HTR5A inv ctr
CCOC(=O)c1[nH]c(C)c(C(=O)Nc2ccc(C)c(C)c2)c1C | -2.6 | 13.2 | 13.3* | -36.8
COc1ccc(/C(C)=N/NS(=O)(=O)c2cc(C)ccc2C)c(OC)c1 | 3.2 | -16.8 | 13.4* | -37.7
Cc1ccc(C(=O)CCC(=O)OCC(=O)NNC(=O)c2ccc([N+](=O)[O-])cc2)cc1 | -0.4 | 1.7 | -3.3 | 9.2
COc1cc(C#Cc2c(-c3cncn3C)n(C)c3ccc(-c4cnc(OC)nc4)cc23)cc(OC)c1 | 1.0 | -5.2 | 12.3* | -44.1
Cn1cc(CN2CCC(n3nccc3NC(=O)CCCc3ccccc3)CC2)cn1 | 0.0 | -0.2 | 2.9 | 24.8
CC(=O)c1ccc(OCCCOc2cccc3cccnc23)cc1 | -2.3 | 10.9 | 1.0 | -3.7
BrC(/C=C\c1ccccc1)=N/Nc1nc(N2CCOCC2)nc(N2CCOCC2)n1 | -4.2 | 19.5 | -2.4 | -11.8
Cc1cc(C)c2c(c1)CC(C)(C)CC2=O | -1.8 | 9.3 | 9.2* | -37.9
CCc1ccccc1OCC(=O)N1CCN(c2ncccn2)CC1 | -1.4 | 7.0 | 2.7 | 27.2
CCCNCC1C(Oc2ccc(Cl)cc2Cl)C(=O)N1c1cccc(C)c1C (stereo not given) | 12.4 | -63.2 | 4.5 | -11.6
CCN1CCN(c2ccc(NC(=O)c3ccc4c(c3)[nH]c(=O)n4Cc3ccc(F)cc3)cc2)CC1 | 0.6 | -3.7 | 12.0* | 9.7
COc1cc2sc(NC(=O)c3ccco3)nc2cc1Cl | 2.8 | -13.1 | 9.9* | -38.6
Cc1ccc(S(=O)(=O)c2c(C)nn(C(C)(C)C)c2OC(=O)c2ccco2)cc1 | -1.4 | 5.8 | 11.7* | -0.6
Cc1cccc(C)c1OCc1cc(C(=O)N(Cc2c(C)nn(C)c2C)C2CC2)no1 | 2.1 | -11.3 | 11.4* | -9.8
CN(C)S(=O)(=O)c1cccc(NC(=O)CN2C(=O)NC3(CCc4ccccc4C3)C2=O)c1 (stereo not given) | -1.9 | 10.0 | 0.8 | 1.4
CC(NC(=O)COC(=O)C1CSC2(C)CCC(=O)N12)C12CC3CC(CC(C3)C1)C2 (stereo not given) | -2.4 | 12.3 | 0.9 | -2.6
COC(=O)c1cc(S(=O)(=O)NCC2CCN(Cc3ccc(F)cc3)CC2)cn1C | -1.7 | 9.1 | 0.8 | -3.2
CCn1c(O)c(/C=N/N=C/c2ccccc2)c2ccc(C3=NNC(=O)CC3)cc21 | 5.7 | -25.8 | 12.7* | -28.1
O=c1[nH]cnc(O)c1C(c1ccc(Br)cc1)c1c(O)nc[nH]c1=O | -1.9 | 10.0 | 5.6 | 16.6
CCOc1ccc(CC(=O)Nc2sc(Cc3ccccc3)cc2C(N)=O)cc1OCC | 2.4 | -13.8 | 9.6* | -49.5
Cc1cc(=O)oc2cc(OC(C(=O)O)c3ccccc3)ccc12 (stereo not given) | -0.8 | 3.8 | 10.7* | -41.4
CSc1nc(N)nc(SCC(=O)C23CC4CC(CC(C4)C2)C3)c1C#N | 8.8 | -47.1 | 11.7* | -34.4
Cc1ccc(CNC(=O)CN(C)S(=O)(=O)c2ccc(F)cc2)cc1 | -1.6 | 8.4 | 3.8 | 8.9
Cc1cc(NC(=O)c2ccc(COc3ccccc3Cl)o2)no1 | 2.9 | -15.1 | 9.7* | -11.6
CCN(CC)C(=O)Cn1cc(S(=O)(=O)CC(=O)Nc2ccccc2F)c2ccccc21 | -0.2 | 0.9 | 0.6 | -14.3
Cc1ccc(Nc2c(-c3ccccc3O)nc3cnccn23)cc1 | 1.9 | -10.8 | 2.1 | -5.5
Cc1nn(C(=O)c2ccco2)c(C)c1Sc1ccccc1 | 0.9 | -3.7 | 11.5* | 10.3
CCC(=O)c1ccc(OCC(O)CNC(C)c2ccccc2)cc1 (stereo not given) | 2.2 | -12.8 | 1.5 | -5.0
CCOc1ccc(S(=O)(=O)N/N=C(\C)c2ccc(OC)cc2OC)cc1 | -3.0 | 14.1 | 11.0 | -13.2
CCCOC(=O)C(=O)NNc1ccccc1 | 0.0 | -0.2 | 2.2 | -6.2
